In the supplement of paper PMC12669032:

Columns and labels:
Assay in all cases: growth AUC relative to DMSO control (median of replicates) (fraction); higher = more growth (less inhibition), active = hit call of the paper
Conditions in all cases: 20 µM; 24 h;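 active = AUC reduced over 20% with Padj below 0.05 in at least 2 of 3 replicates; inactive = otherwise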
[1] = test system: Akkermansia muciniphila
How it was run: (§1)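 For each compound at 20 µM (1% DMSO), gut bacterial monocultures seeded at OD600 0.05 grew anaerobically in mGAM at 37 °C in round-bottom 96-well plates. Hourly OD600 readings over 24 h gave growth curves whose minimum OD was set to 0. Area under these curves was normalised to the plate median of solvent-only wells, or to row and column medians on the industrial chemical plate. Values are medians of three biological replicates grown on separate days.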

[2] = test system: Bacteroides caccae
How it was run: as §1

[3] = test system: Bacteroides clarus
How it was run: as §1

[4] = test system: Bacteroides dorei
How it was run: as §1

[5] = test system: Bacteroides stercoris
How it was run: as §1

[6] = test system: Bacteroides thetaiotaomicron
How it was run: as §1

[7] = test system: Bacteroides uniformis
How it was run: as §1

[8] = test system: Bifidobacterium longum subsp. longum
How it was run: as §1

[9] = test system: Clostridium difficile
How it was run: as §1

[10] = test system: Collinsella aerofaciens
How it was run: as §1

Measured: growth AUC

CC(C)C1C2CCC1c1c(NC(=O)c3cn(C)nc3C(F)F)cccc12 (stereo not given)
inactive: [1] 0.967 | [2] 0.88 | [3] 0.85 | [4] 0.965 | [5] 0.902 | [6] 0.906 | [7] 0.912 | [8] 0.912 | [9] 0.962 | [10] 0.969

CCN(Cc1c(F)cccc1Cl)c1c([N+](=O)[O-])cc(C(F)(F)F)cc1[N+](=O)[O-]
inactive: [1] 0.852 | [2] 0.822 | [3] 0.831 | [4] 1.02 | [6] 0.934 | [7] 1.03 | [8] 0.909 | [9] 0.99 | [10] 0.829
active: [5] 0.27

COc1c(I)cc(C#N)cc1I
inactive: [1] 0.86 | [2] 0.837 | [3] 0.932 | [4] 1.02 | [5] 1.13 | [6] 0.932 | [7] 0.882 | [8] 1.02 | [9] 0.943 | [10] 0.883

O=c1cc(Cl)[nH]nc1-c1ccccc1
inactive: [1] 0.833 | [2] 1.01 | [3] 0.967 | [4] 1.05 | [5] 0.777 | [6] 1.02 | [7] 1.01 | [8] 0.954 | [9] 1.07 | [10] 0.983

N#CC(=NOCC1OCCO1)c1ccccc1
inactive: [1] 1.03 | [2] 0.834 | [3] 0.992 | [4] 0.963 | [5] 1.06 | [6] 0.981 | [7] 0.96 | [8] 1.06 | [9] 1.02 | [10] 0.936

CCC(C)c1cc([N+](=O)[O-])cc([N+](=O)[O-])c1OC(=O)OC(C)C (stereo not given)
active: [5] 0.294
inactive: [1] 1.05 | [2] 0.909 | [3] 0.81 | [4] 0.892 | [6] 0.875 | [7] 0.881 | [8] 0.959 | [9] 0.945 | [10] 0.915

C#CCOc1cc(-n2nc(C(C)(C)C)oc2=O)c(Cl)cc1Cl
inactive: [1] 1.14 | [2] 0.977 | [3] 0.986 | [4] 0.951 | [5] 0.879 | [6] 0.932 | [8] 1.05 | [9] 0.862 | [10] 0.917
active: [7] 0.799

O=C=NC1CCC(CC2CCC(N=C=O)CC2)CC1 (stereo not given)
inactive: [1] 1.05 | [2] 0.986 | [3] 1.03 | [4] 0.939 | [5] 1.03 | [6] 0.995 | [7] 0.996 | [8] 1.05 | [9] 1.01 | [10] 1.02

CN(C)C=O
inactive: [1] 1.08 | [2] 0.991 | [3] 1.05 | [4] 0.936 | [5] 1.05 | [6] 1.01 | [7] 1.05 | [8] 1.13 | [9] 0.999 | [10] 1.01

CCSC(=O)N(CC(C)C)CC(C)C
inactive: [1] 0.967 | [2] 1.05 | [3] 1 | [4] 1.02 | [5] 0.987 | [6] 1.01 | [7] 0.994 | [8] 0.842 | [9] 0.993 | [10] 1.04

O=C(Nc1ccc(F)cc1-c1ccc(Cl)c(Cl)c1)c1cn[nH]c1C(F)F
active: [3] 0.724 | [5] 0.349 | [6] 0.635 | [7] 0.689
inactive: [1] 1.02 | [2] 0.865 | [4] 0.968 | [8] 0.952 | [9] 0.971 | [10] 1.01

CCSC(=O)COc1ccc(Cl)cc1C
active: [6] 0.751
inactive: [1] 0.952 | [2] 0.977 | [3] 0.982 | [4] 0.905 | [5] 0.997 | [7] 1.03 | [8] 1.04 | [9] 1.04 | [10] 0.966

CCOC(=O)c1ccc(O)cc1
inactive: [1] 1.17 | [2] 0.967 | [3] 1.01 | [4] 0.842 | [5] 0.993 | [6] 0.991 | [7] 1 | [8] 1.02 | [9] 1.01 | [10] 1

O=S(=O)(Cc1ccc(Cl)cc1)c1ccc(Cl)cc1
inactive: [1] 0.848 | [2] 1 | [3] 0.981 | [4] 1.02 | [5] 1.12 | [6] 0.963 | [7] 0.997 | [8] 1.03 | [9] 1.01 | [10] 1.01

C=O
inactive: [1] 0.996 | [2] 1.01 | [3] 0.982 | [4] 1.02 | [5] 1.03 | [6] 0.972 | [7] 0.988 | [8] 0.984 | [9] 0.968 | [10] 1.04

COC(=O)CSc1cc(N=c2sc(=O)n3n2CCCC3)c(F)cc1Cl
inactive: [1] 1.11 | [2] 1 | [3] 0.999 | [4] 0.945 | [5] 1.04 | [6] 0.94 | [7] 0.988 | [8] 0.985 | [9] 0.982 | [10] 1.01

CCCCOCCOC(=O)COc1nc(Cl)c(Cl)cc1Cl
inactive: [1] 1.02 | [2] 0.954 | [3] 0.956 | [4] 0.948 | [5] 0.995 | [6] 0.963 | [7] 0.928 | [8] 0.934 | [9] 0.979 | [10] 0.977

COC(=O)c1ccc(C(=O)OC)cc1
inactive: [1] 0.99 | [2] 0.964 | [3] 0.978 | [4] 1.01 | [5] 1.02 | [6] 0.991 | [7] 0.972 | [8] 0.993 | [9] 1.01 | [10] 1.01

CCOc1nc(F)cc2nc(S(=O)(=O)Nc3c(Cl)cccc3C(=O)OC)nn12
inactive: [1] 0.983 | [2] 0.999 | [3] 0.984 | [4] 0.988 | [5] 0.978 | [6] 0.999 | [7] 0.987 | [8] 0.982 | [9] 0.98 | [10] 1.02

CCCCCCCCCCCC[N+](C)(C)Cc1ccc(CC)cc1.[Cl-]
active: [2] 0.0238 | [3] 0.234 | [5] 0.00577 | [6] 0.00582 | [7] 0.0211 | [8] 0.665 | [10] 0.502
inactive: [1] 0.765 | [4] 0.92 | [9] 0.73

CCOC(=O)C1CC(=O)C(=C(O)C2CC2)C(=O)C1 (stereo not given)
inactive: [1] 1.01 | [2] 1.03 | [3] 0.965 | [4] 0.979 | [5] 0.982 | [6] 1 | [7] 0.972 | [8] 1.03 | [9] 1.01 | [10] 0.986

C#CCOC(=O)[C@@H](C)Oc1ccc(Oc2ncc(Cl)cc2F)cc1
inactive: [1] 0.914 | [2] 0.998 | [3] 0.985 | [4] 1.02 | [5] 1.05 | [6] 0.975 | [7] 0.942 | [8] 1.04 | [9] 0.99 | [10] 0.964

CCC/C(=N\OCC)C1=C(O)CC(C2CCCSC2)CC1=O (stereo not given)
inactive: [1] 1.22 | [2] 0.946 | [3] 1.01 | [4] 0.936 | [5] 0.999 | [6] 1.04 | [7] 0.974 | [8] 1.04 | [9] 1.01 | [10] 0.993

CCCOc1nc2ccc(I)cc2c(=O)n1CCC
inactive: [1] 0.956 | [2] 0.995 | [3] 0.896 | [4] 1.01 | [5] 0.905 | [6] 0.936 | [7] 0.95 | [8] 0.937 | [9] 0.964 | [10] 0.952

CCOC(=O)Nc1cccc(OC(=O)Nc2cccc(C)c2)c1
inactive: [1] 1.05 | [2] 0.951 | [3] 0.948 | [4] 0.882 | [5] 0.932 | [6] 0.979 | [7] 1.02 | [8] 1.02 | [9] 0.966 | [10] 0.901

CNC(=O)/C(=N/OC)c1ccccc1COc1cc(C(=O)O)ccc1C
inactive: [1] 1.01 | [2] 0.982 | [3] 1.03 | [4] 0.979 | [5] 0.967 | [6] 0.998 | [7] 1.01 | [8] 0.998 | [9] 0.991 | [10] 1

COc1cc(OC)nc(NC(=O)NS(=O)(=O)N(C)S(C)(=O)=O)n1
inactive: [1] 0.951 | [2] 1.03 | [3] 1.05 | [4] 1.01 | [5] 1.06 | [6] 0.982 | [7] 0.98 | [8] 0.945 | [9] 0.907 | [10] 1.04
